In all, about 2,400 compounds went through this assay and about 950 (40%) were called active. A selection follows. A number with no mark means an inactive call. Cut-off read from the data, not from the text of the source: active = inhibition above about 49%; inactive = the rest.
target: Trace amine-associated receptor 1 (Homo sapiens) (UniProt Q96RJ0); assay: human TAAR1 antagonists, retest of hits, confirmation, cell-based, fluorescence (AID 651785); settings: TAAR1-expressing cells, fluorescence antagonist read-out; at 3 µM; stronger effect = higher value;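 note: CHO-Ga16 host cells challenged with agonist PEA near its EC80; 0% = agonist at EC80 plus vehicle and 100% = vehicle with no agonist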
Sequence (Q96RJ0 whole entry, looked up, the tested form may be a part): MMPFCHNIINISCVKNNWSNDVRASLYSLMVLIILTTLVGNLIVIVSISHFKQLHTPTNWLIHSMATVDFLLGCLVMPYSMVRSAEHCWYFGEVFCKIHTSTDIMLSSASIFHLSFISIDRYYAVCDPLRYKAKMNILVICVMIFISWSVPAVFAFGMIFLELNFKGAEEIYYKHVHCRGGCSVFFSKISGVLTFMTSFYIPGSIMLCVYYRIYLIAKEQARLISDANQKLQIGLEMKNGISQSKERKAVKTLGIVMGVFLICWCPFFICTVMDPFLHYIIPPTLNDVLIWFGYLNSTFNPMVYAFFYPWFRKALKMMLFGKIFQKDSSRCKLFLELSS

Compound	inhibition
Cn1c(C(=O)NCCc2ccsc2)cc2c(=O)n(C)c3ccccc3c21	38.8%
COc1cc(OC)cc(C(=O)OCC(=O)Nc2sccc2C(N)=O)c1	48.2%
O=C(NCCN1CCOCC1)c1ccccc1N1C(=O)[C@@H]2Cc3c([nH]c4ccccc34)C(c3cccc(Cl)c3)N2C1=O (stereo partly specified)	39.5%
CCOc1cc(/C=N/NC(=O)c2cc(-c3ccccc3)nc3ccccc23)ccc1O	44.9%
CCNS(=O)(=O)c1ccc(CCC(=O)N2CCN(c3cc(Cl)ccc3C)CC2)cc1	50.4% (active)
Cc1ccc2c(c1)N(CC(=O)NCCc1ccc(Cl)cc1)C(=O)c1cccnc1O2	50.5% (active)
COc1cc(/C=C2/C(=O)ON=C2C)ccc1OCc1ccccc1F	61.3% (active)
O=C(OCC(=O)N(CCc1ccccc1)Cc1ccccc1)c1ccccc1[N+](=O)[O-]	47.4%
O=C(O)c1ccc(NC(=O)c2cn(-c3ccccc3)nc2-c2ccc(Cl)cc2)cc1	46.9%
O=S(=O)(c1cccs1)N1CCCc2nc(-c3ccc(Br)cc3)ccc21	36.2%
Fc1ccc(/C=N/Nc2nc(-c3cccnc3)nc3ccccc23)cc1	41.7%
COc1ccc(S(=O)(=O)N(CC(=O)NCc2ccco2)c2ccc(F)cc2)cc1	39.1%
COc1ccc(CCNC2=C(Cl)C(=O)N(Cc3ccccc3)C2=O)cc1OC	50.8% (active)
O=C(N/N=C/c1ccc(Cl)c(Cl)c1)c1ccc2nc[nH]c2c1	52.9% (active)
O=C(COC(=O)c1ccccc1SCC(=O)N1CCCC1)Nc1ccccc1OC(F)F	52.2% (active)
COc1ccc2[nH]c(=O)c(CN(Cc3cccnc3)S(=O)(=O)c3ccccc3F)cc2c1	55% (active)

Compound	inhibition
COC(=O)[C@@]1(Sc2ccc(C)cc2)CC(=O)N(c2cccc(SC)c2)[C@@H]1c1ccccc1	47.3%
Oc1ccccc1N1CCN(c2ncnc3sc(-c4ccccc4)cc23)CC1	47.6%
O=c1[nH]c(CSc2ncc(-c3ccc(F)cc3)n2Cc2ccco2)nc2ccccc12	54% (active)
COc1ccc(N(CC(=O)N/N=C/c2cccs2)S(=O)(=O)c2ccc(OC)c(OC)c2)cc1	42.2%
COc1ccc(Cl)cc1NC(=O)CCS(=O)(=O)c1cc2c(cc1C)NC(=O)CO2	36%
COC(=O)C1=C(C)N(Cc2ccc(F)cc2)C(=S)NC1c1cccc(Cl)c1 (stereo unspecified)	36.5%
COc1ccc(-c2cc(C(=O)N(C)CC(=O)Nc3ccccc3Cl)c3ccccc3n2)cc1OC	52.2% (active)
CSCCC(NC(=O)COc1ccccc1)C(=O)OCCOc1ccc(Br)cc1 (stereo unspecified)	17.8%
CCOc1ccc(NC(=O)N2CC=C(n3c(=O)[nH]c4ccccc43)CC2)cc1	39.5%
O=C(CCc1ccccc1)Nc1cccc(-c2nnc(-c3ccco3)o2)c1	49.1% (active)
NNC(=O)CNC(c1ccccc1)c1cc(Cl)ccc1NC(=O)c1ccccc1 (stereo unspecified)	34.3%
COc1cc(SC#N)ccc1N=Cc1c(C)[nH]n(-c2ccc(C)cc2)c1=O	67.6% (active)
COc1ccc(CC(=O)Nc2c(C(N)=O)oc3ccccc23)cc1	28.8%
COC(=O)Cc1nnn2c1[C@H](C)[C@H](c1ccccc1[N+](=O)[O-])OCC2	30.1%
COc1ccc(OC)c2[nH]c(=O)c(CCNC(=O)C(=O)c3c[nH]c4ccccc34)cc12	49.5% (active)

— PubChem BioAssay AID651785 (The Scripps Research Institute Molecular Screening Center, 2012)
